In PubChem BioAssay (EPA / NIEHS) one finds outcome and AC50 data, which are given here for 45 compounds.

The target of assay [1] is Cellular tumor antigen p53 (Homo sapiens) (UniProt P04637). Nature of the assay: TOX21_p53_BLA_p2_ratio: Tox21 HCT-116 p53 Agonism Beta-lactamase Assay, Ratio, Phase 2 (AID 2283592). In short, it runs like this: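 In this cell-based reporter format, HCT116 cells were dosed with chemicals delivered from DMSO by 217-fold dilution and incubated 16 h at 37C. Emission at 460 and 530 nm after 2 h CCF4-AM loading provided the ratio, fitted upward versus DMSO.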
Cellular tumor antigen p53 (Homo sapiens), sequence (P04637 whole entry, looked up): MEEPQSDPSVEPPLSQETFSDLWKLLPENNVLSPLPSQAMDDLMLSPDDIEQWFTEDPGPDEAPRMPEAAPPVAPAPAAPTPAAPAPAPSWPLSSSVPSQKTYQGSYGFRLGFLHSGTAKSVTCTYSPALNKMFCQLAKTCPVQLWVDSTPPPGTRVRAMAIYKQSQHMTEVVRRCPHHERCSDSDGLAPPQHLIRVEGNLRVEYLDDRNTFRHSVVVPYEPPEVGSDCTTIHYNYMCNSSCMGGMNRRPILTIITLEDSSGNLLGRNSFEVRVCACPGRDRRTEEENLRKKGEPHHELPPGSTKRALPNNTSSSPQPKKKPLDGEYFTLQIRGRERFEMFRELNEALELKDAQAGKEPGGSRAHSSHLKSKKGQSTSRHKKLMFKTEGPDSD

A short description of assay [2]: TOX21_p53_BLA_p3_viability: Viability Assessment in the Tox21 HCT-116 p53 Agonism Beta-lactamase Assay, Phase 3 (AID 2283593).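 Note: cells exposed to compound for 16 h before reading.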 Put shortly: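 HCT116 cells, 4000/well, dosed 5 h after plating by pin transfer (217-fold dilution from DMSO stock) and incubated 16 h at 37C, 5% CO2. Viability read as ATP luminescence with CellTiter-Glo after 30 min at room temperature.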

Assay [3] addresses Cellular tumor antigen p53 (Homo sapiens) (UniProt P04637). Nature of the assay: TOX21_p53_BLA_p3_ratio: Tox21 HCT-116 p53 Agonism Beta-lactamase Assay, Ratio, Phase 3 (AID 2283596). Put shortly: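 HCT116 p53-bla cells (4000/well) given compound in DMSO (217-fold dilution) after 5 h, incubated 16 h at 37C. CCF4-AM substrate 2 h at room temperature; 460/530 nm emission ratio, gain fitted against DMSO.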

Assay [4] is described as follows: TOX21_p53_BLA_p4_viability: Viability Assessment in the Tox21 HCT-116 p53 Agonism Beta-lactamase Assay, Phase 4 (AID 2283597).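 Note: hits lower the luminescence signal meaning cytotoxicity.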 In short, it runs like this: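 We seeded HCT116 p53 reporter cells at 4000/well and waited 5 h. We then added compounds in DMSO at a 217-fold dilution and incubated for 16 h. Viability was read as CellTiter-Glo luminescence after 30 min at RT.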

Assay [5] addresses Cellular tumor antigen p53 (Homo sapiens) (UniProt P04637). Nature of the assay: TOX21_p53_BLA_p5_ratio: Tox21 HCT-116 p53 Agonism Beta-lactamase Assay, Ratio, Phase 5 (AID 2283599). Put shortly:
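HCT-116 p53-bla cells (4000/well) plated 5 h, dosed with compound (217-fold DMSO dilution) for 16 h at 37 C; CCF4-AM substrate 2 h at room temperature. Activity is the 460/530 nm emission ratio (405 nm excitation), fitted in gain-of-signal direction versus DMSO.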

A short description of assay [6]: TOX21_p53_BLA_p5_viability: Viability Assessment in the Tox21 HCT-116 p53 Agonism Beta-lactamase Assay, Phase 5 (AID 2283600). In short, it runs like this: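 Compounds, pinned from DMSO at 217-fold dilution, were left on the cells for 16 h. The viability endpoint was ATP content measured by CellTiter-Glo luminescence, where falling signal reflects cytotoxicity.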

For assay [7], the target named is Cellular tumor antigen p53 (Homo sapiens) (UniProt P04637). The assay can be described thus: TOX21_p53_BLA_p4_ratio: Tox21 HCT-116 p53 Agonism Beta-lactamase Assay, Ratio, Phase 4 (AID 2283601). Put shortly: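 HCT-116 p53 beta-lactamase reporter cells (4000/well) preincubated 5 h, then compound (217-fold dilution of DMSO stock) for 16 h at 37C. CCF4-AM substrate added 2 h at room temperature; 460/530 nm emission ratio fitted upward versus DMSO.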

Assay [8] is described as follows: Tanguay_ZF_120hpf_MORT_legacy: (Legacy) Oregon State University Tanguay Lab 120 Hour Post-fertilization zebrafish Assay for Mortality (AID 2283633). Put shortly:
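Brightfield scoring of embryo death (binary) at 24 and 120 hpf; static exposure 6–120 hpf, 28C, sealed and foil-covered. Pronase-dechorionated 5D wild-type larvae, single embryo per well. DMSO 0.64% v/v; trimethyltin chloride 5uM positive control.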

The nature of assay [9]: Tanguay_ZF_120hpf_YSE_legacy: (Legacy) Oregon State University Tanguay Lab 120 Hour Post-fertilization zebrafish Assay for Yolk Sac Edema (AID 2283634).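 For AC50: actives raise the incidence of yolk sac edema above the DMSO baseline.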 In short, it runs like this:
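Binary brightfield scoring of yolk sac edema at 120 hpf; DMSO baseline, gain-of-signal fitting. Dechorionated 5D larvae, one per well, static exposure 6–120 hpf, 28C, 0.64% DMSO. Dead embryos not scored.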

Assay [10] is described as follows: TOX21_p53_BLA_p2_viability: Viability Assessment in the Tox21 HCT-116 p53 Agonism Beta-lactamase Assay, Phase 2 (AID 2283591).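 Note: compound exposure lasted 16 h at 37 °C; actives lower the ATP signal meaning cytotoxicity.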 Put shortly: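 HCT116 p53-bla cells, 4000/well, dosed after 5 h plating (217-fold dilution of DMSO stocks) and incubated 16 h at 37C. Viability taken as cellular ATP by CellTiter-Glo luminescence after 30 min RT; signal loss marks cytotoxicity.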

“And” between values parts separate entries of the source, which are not always exact repeats. Equal values may be shown once. Inconclusive results are not listed. The source holds several records for some structures; these can differ, active in one and inactive in another. The source made the active and inactive calls. Rule for the calls: active = hit-call score of the fitted dose curve at least 0.9, where 1 is the maximum; inconclusive = response in the unintended direction; inactive = score below 0.9.

Regarding `Nc1ccc(Cl)cc1`, the outcome in assay [1], in [2], in assay [3], in assay [4], in assay [5] and in assay [6] was inactive. The result in assay [7] and in [8] was inactive.
For the compound `C=CC(=O)OCC(CC)(COC(=O)C=C)COC(=O)C=C`, the half-maximal activity concentration (AC50) in [1] was 86.6 µM (active); in assay [2] it was 69.2 µM (active) and 16.2 µM (active); in assay [4], 75.7 µM (active) and 97.1 µM (active); in assay [6], 85.1 µM (active) and 89.1 µM (active); in assay [7] it was 69.1 µM (active). For the same compound, the result in assay [1], in [3], in assay [5] and in assay [7] was inactive.
As to `CCCN(CCC)c1c([N+](=O)[O-])cc(C(C)C)cc1[N+](=O)[O-]`, the outcome in assay [1], in assay [2], in [3], in assay [4], in assay [6] and in assay [8] was inactive. The outcome in assay [9] was inactive.
For the compound `Cc1cccc(N)c1`, the result in [1], in assay [2], in assay [3], in [4], in [5] and in assay [6] was inactive. The outcome in assay [7], in assay [8] and in assay [9] was inactive.
In the case of `NNC(N)=S`, the compound was called inactive in assay [10], in [1], in assay [2], in assay [3], in assay [4] and in assay [5]. Also, the outcome in assay [7] was inactive.
For the compound `ClC1=C(Cl)C2(Cl)C3C(Cl)C(Cl)CC3C1(Cl)C2(Cl)Cl` (centres undefined), the AC50 is 61.5 µM (active) and 80.2 µM (active) in assay [1]; 55.6 µM (active) in assay [2]; 86.1 µM (active) in [3]; 64.1 µM (active) in assay [4]; 86.4 µM (active) in assay [5]; 46.1 µM (active) in assay [6]. Further, the AC50 in assay [7] was 63.5 µM (active). Further, the call in [2], in assay [3], in assay [4], in assay [5], in [6] and in [7] was inactive. Also, the compound was classed as inactive in assay [8] and in [9].
Regarding `O=P(Oc1ccccc1)(Oc1ccccc1)Oc1ccccc1`, the result in [1], in [2], in [3], in assay [4], in assay [5] and in assay [6] was inactive. The outcome in assay [7], in assay [8] and in assay [9] was inactive.
As to `CNC(=O)Oc1ccc(N(C)C)c(C)c1`, the outcome in [1], in assay [3], in assay [5], in assay [6] and in assay [7] was inactive.
With `CCCCOCC1CO1` (centres undefined), the outcome in assay [1], in assay [3], in assay [5], in assay [6] and in assay [7] was inactive.
As to `CCCCc1ccccc1`, the call in [8] and in assay [9] was inactive.
As for `Cc1c([N+](=O)[O-])cc2c(c1[N+](=O)[O-])C(C)(C)CC2(C)C`, the outcome in [1], in [3], in [6] and in [7] was inactive.
On to `CCNc1nc(Cl)nc(NC(C)(C)C)n1`, for which the outcome in [8] and in assay [9] was inactive.
Turning to `O=c1[nH]c2ccccc2c(=O)o1`, the outcome in assay [1], in [3], in [4], in assay [5], in assay [6] and in assay [7] was inactive.
On to `Nc1ccc2ccccc2c1`, for which the outcome in assay [1], in assay [3], in assay [4], in assay [5], in assay [6] and in assay [7] was inactive. For the same compound, the call in assay [8] was inactive. Further, the AC50 in assay [9] is 34.8 µM (active).
Take `CC(=O)CCc1ccc2c(c1)OCO2`: the outcome in [1], in assay [3], in assay [5] and in [6] was inactive.
`c1cc2c3c(cccc3c1)CC2`: the outcome in assay [3], in [4], in assay [5], in [6], in [7] and in assay [8] was inactive. The outcome in assay [9] was inactive.
Take `CC(Cl)(Cl)C(=O)O`: the result in assay [8] and in [9] was inactive.
On to `CCC1(c2ccccc2)C(=O)N=C(O)NC1=O` (centres undefined), for which the result in [1], in assay [3], in [4], in assay [7], in assay [8] and in assay [9] was inactive.
For `CCCCN(CCCC)SN(C)C(=O)Oc1cccc2c1OC(C)(C)C2`, the compound was classed as inactive in assay [8] and in assay [9].
For the compound `CCCCc1ccc(O)cc1`, the result in assay [1], in assay [3], in [4], in assay [5] and in assay [7] was inactive.
For `O=C(CBr)OCc1ccccc1`, the result in assay [1], in assay [3] and in assay [6] was inactive.
On to `COCCOCCO`, for which the compound was called inactive in assay [8] and in assay [9].
For the compound `CC(C)(C)c1ccc(O)cc1`, the result in assay [8] and in assay [9] was inactive.
On to `CCCCCCCc1ccc(O)cc1`, for which the call in assay [8] and in [9] was inactive.
In the case of `O=P1(N(CCCl)CCCl)NCCCO1` (centres undefined), the result in assay [1], in [3], in [5], in assay [7], in assay [8] and in [9] was inactive.
`CC(Cc1ccc(OCC(=O)O)cc1)NCC(O)c1csc(C(F)(F)F)n1` (centres undefined): the outcome in [1], in assay [3], in [5], in assay [7], in [8] and in [9] was inactive.
As to `Cc1ccc(O)cc1C`, the compound was called inactive in [8] and in assay [9].
With `CCOP(=S)(S)OCC`, the result in [1], in [3], in assay [4], in assay [6] and in assay [7] was inactive.
Take `CCOP(=S)(OCC)SCSCC`: the compound was classed as inactive in assay [8] and in assay [9].
As for `O=[N+]([O-])c1ccc(Cl)c(Cl)c1`, the call in assay [8] and in [9] was inactive.
As to `CCOP(=S)(Oc1ccc([N+](=O)[O-])cc1)c1ccccc1` (centres undefined), in assay [8], the result was inactive.
With `CCN(CC)c1ccccc1`, the compound was classed as inactive in assay [2], in assay [3], in [4], in assay [5], in assay [6] and in [7]. Also, the compound was classed as inactive in [8] and in [9].
As for `O=C(O)C(Cl)Cl`, the compound was classed as inactive in assay [8] and in [9].
Regarding `CCCCC(CC)COC(=O)c1c(Br)c(Br)c(Br)c(Br)c1C(=O)OCC(CC)CCCC` (centres undefined), the result in assay [1], in assay [3], in [5] and in assay [7] was inactive.
Regarding `Nc1cc2c3c(c1)C(c1ccccc1)=N[C@@H](NC(=O)c1cccnc1)C(=O)N3CC2`, the result in [8] and in assay [9] was inactive.
For `c1ccc(OP(Oc2ccccc2)Oc2ccccc2)cc1`, the result in assay [1], in assay [3], in assay [4], in [5], in [8] and in [9] was inactive.
As for `CCCCOCCOP(=O)(OCCOCCCC)OCCOCCCC`, the result in assay [1], in assay [2], in assay [4], in [6] and in assay [7] was inactive.
`ClC(Cl)c1ccccc1`: the compound was called inactive in assay [8] and in assay [9].
As to `CN(C)C(=O)Cl`, the call in assay [8] and in assay [9] was inactive.
In the case of `CSC(C)(C)C=NO`, the outcome in assay [8] and in assay [9] was inactive.
Take `Cc1ccc([N+](=O)[O-])cc1C`: the compound was classed as inactive in assay [8] and in assay [9].
On to `ClC(Cl)(Cl)c1ccccc1`, for which the result in [3], in assay [4], in assay [5], in assay [6], in [7] and in assay [8] was inactive. In assay [9], the outcome was inactive.
Turning to `CC1=C(C(=O)Nc2ccccc2)S(=O)(=O)CCO1`, the AC50 in [1] was 22.1 µM (active); in assay [5], 15.8 µM (active); in assay [7] it was 21 µM (active). In addition, the compound was classed as inactive in assay [4] and in assay [6].
With `c1nc[nH]n1`, the result in assay [1], in assay [3], in assay [5], in assay [6] and in [7] was inactive.
For `O=C(O)C1C(C(=O)O)C2(Cl)C(Cl)=C(Cl)C1(Cl)C2(Cl)Cl` (centres undefined), the outcome in assay [1], in assay [3], in assay [5], in assay [6], in assay [7] and in assay [8] was inactive. The result in assay [9] was inactive.

Broadly, the AC50 is the concentration giving half of the maximal activity seen.
